Measured values as given in PubChem BioAssay AID1347428 (National Center for Advancing Translational Sciences (NCATS), 2020).
Out of some 91,000 compounds screened, about 290 (0.32%) were called active. Roughly 7% stayed inconclusive and do not appear here. The list comes from a sample in which actives are over-represented; it also holds similar structures and randomly drawn compounds. Unmarked numbers belong to inactive results. Calls come from the whole dose curve; as a rule, active = well fitted inhibition curve with a large enough effect; inconclusive = small, poorly fitted or top-dose-only effect; inactive = no such curve, though single readings can be large or run the other way.

Target: Single-stranded DNA cytosine deaminase (Homo sapiens) (UniProt Q9GZX7)
Experiment: Primary qHTS assay for inhibitors of Activation Induced Cytidine Deaminase (AID): AID signal; note: nearly all actives have a fitted effect of over 25% in size
Settings: AID deamination FRET fluorescence, UDG-coupled, 4 h; series mostly up to 115 µM; activity change, negative = inhibition: at the top concentration
Source text: Assay Provider (PI) Patricia Gearhart Ph.D.
National Institute on Aging
National Institute of Health (NIH), Bethesda, MD
Assay Provider (PI) Rahul Kohli Ph.D.
Perelman School of Medicine
University of Pennsylvania, Philadelphia, PA
Activation-Induced Deaminase (AID) is a cytosine deaminase which converts cytosine into uracil within stretches of ssDNA. The presence of uracil in DNA initiates a cascade of mutagenic DNA repair to introduce point mutations and DNA double strand breaks. Specific targeting of AID to the immunoglobulin heavy chain loci (Igh) promotes mutagenesis in the antibody variable region for somatic hypermutation (SHM) or switch regions leading to class switch recombination (CSR). However, AID also plays a role in accumulating unnecessary mutations across the genome. Mis-targeting of AID results in the initiation of tumor development and leads to greater drug resistance among cancer cells when continually expressed. To identify an AID inhibitor, a small molecule library will be screened in collaboration with NCATS core facility at NIH. To confirm biological function, inhibitors will be examined in an in vitro murine B-cell activation assay and subsequent secondary validation screens. Top molecules will be further screened to identify inhibitory efficacy against a wild type primary splenocytes assay. Using these approaches, we hope to identify a small molecule with great efficacy and low toxicity for use as a molecular probe to further characterize AID's intricacies, or even as a therapeutic.
A FRET based analysis of cytosine deamination, was developed to identify potential inhibitors of AID catalytic activity. This screen has two signal output, Read 1 evaluates the AID inhibition response. The second readout (Read 2) evaluates UDG response and is uses as a counterscreen to exclude false positive inhibitors. Inhibition in AID and inactivity in the UDG signal is the desired outcome for this assay.
SEQUENCE No. (e.g., 1, 2, 3, etc.); […] (e.g., Cells, Incubation, Reagent, etc.); VALUE; DESCRIPTION
1a; Reagent; 3 uL; [4/3x] 1 uM AID/2.67 U/mL UDG
1b; Reagent; 3 uL; 2 U/mL UDG
1c; Reagent; 3 uL; 1 uM AID
2a; Compound; 46 nL; Follow-up plates (0.64 uM - 10 mM)
2b; Control; 46 nL; ATA ([…] - 10 mM)
3; Time; 10 min; incubation at room temperature
5; Time; 4 hr; incubation at room temperature
6; Reagent; 4 uL; [2x] 250 mM NaOH
7; Time; 15 sec; centrifuge at 1000 rpm
8; Time; 30 min; incubation at room temperature
9a; Detection; fluorescence (Read 1: AID); EnVision (PerkinElmer) plate reader, 540 excitation and 590 emission filters
9b; Detection; fluorescence (Read 2: UDG); EnVision (PerkinElmer) plate reader, 560 excitation and 665 emission filters
NOTES (numbers refer to sequence above)
1a; Reagents were dispensed in a medium-binding black solid-bottom Greiner plates (789176F) using a BioRptr liquid dispenser. Dispense 3 uL of [4/3x] 1 uM AID (provided by Kohli lab) and [4/3x] 2 U/mL UDG (NEB M0280L) into columns 1, 2, 5 to 48.
1b; Dispense 3 uL of [4/3x] 2 U/mL UDG into column 3.
1c; Dispense 3 uL of [4/3x] 1 uM AID into column 4.
2a; Compound (7-points [uM] (0.64; 3.2; 16; 80; 400; 2,000; 10,000; 20,000) double pin-transferred (Dip Factor = 2) using the Kalypsys (Wako USA) pintool equipped with a 1536 pinhead for a final concentration range of 7.32 nM - 114 uM.
2b; 10 mM Aurintricarboxylic Acid (Sigma A1895) (ATA, 8-point, n = 2, 1:2.5 dilution in column 2) double pin-transferred (Dip Factor = 2) using the Kalypsys (Wako USA) pintool equipped with a 1536 pinhead for a [final] range of 186 nM - 114 uM.
3; Room temperature incubation.
4; Dispense 1 uL of substrate mixture from the Kohli lab [4x] […] DJC20 and [4x] 250 nM DJC23 into columns 1 to 48 .
5; Room temperature incubation.
6; Dispense 4 uL of substrate mixture [2x] 250 mM NaOH into columns 1 to 48.
7; Centrifugation step to remove bubbles.
8; Room temperature incubation
9a; Fluorescence signal (column label AID) was read using the EnVision plate reader. […]
% is set by controls: 0 for no effect and ±100 for the full control effect; potency is the fitted concentration of half-maximal effect.

Sequence of Single-stranded DNA cytosine deaminase (Homo sapiens) (Q9GZX7 whole entry, looked up): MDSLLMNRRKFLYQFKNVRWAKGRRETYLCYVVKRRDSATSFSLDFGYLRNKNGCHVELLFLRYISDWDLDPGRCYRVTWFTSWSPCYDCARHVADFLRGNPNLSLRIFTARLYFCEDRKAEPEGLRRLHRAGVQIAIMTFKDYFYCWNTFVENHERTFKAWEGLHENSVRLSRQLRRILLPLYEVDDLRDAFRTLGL

Going from `CCc1nc2ccccc2c(NC(=O)CN(CC)CC)c1C` to `Cc1nn(C)c2c(=O)n(CC(=O)NCc3ccccc3)ccc12`, the “activity change, negative = inhibition” value falls from 2.75% to -12.6%.

First: Cc1ccn2c(F)c(C(F)(F)F)nc2c1
Second: CCNCc1ccccc1C(F)(F)F
The “activity change, negative = inhibition” value of the first is lower: -2.88% for the first, -1.7% for the second.

First: C=CCn1c(NCCCOCC)nc2c1c(=O)[nH]c(=O)n2C
Second: CCCCNc1oc(/C=C/c2ccc(OCC)cc2)nc1C#N
The “activity change, negative = inhibition” value of the first is lower: -13.2% for the first, -4.06% for the second.

First: Cc1ccc2[nH]c(=O)c(-c3noc(CCCC(=O)NC4CCCCC4)n3)cc2c1
Second: CCC(=O)c1ccc(C2CCCCC2)cc1
The “activity change, negative = inhibition” value of the first is higher: 11% for the first, 0.556% for the second.

Compared with `Cc1c(F)cccc1NC(=O)C12CC3CC(CC(C3)C1)C2`, `CCCNC(=O)C1CCC(Cn2c(=O)c3sccc3n(Cc3ccccc3F)c2=O)CC1` (stereo not given) is lower in “activity change, negative = inhibition” value: -16.2% for the first, -24.2% for the second.

Compared with `Cc1ccc(C)c(C(C)NC(=S)NCc2ccc(Cl)cc2)c1` (stereo not given), `Cc1ccc(NC(=O)CCc2nc3cc(Cl)ccc3n(CC(C)C)c2=O)cc1` is higher in “activity change, negative = inhibition” value: -11.9% for the first, 1.54% for the second.

Going from `O=C(c1ccc(Cl)cc1Cl)N(C1CCCCC1)C1CCCCC1` to `COc1cc(CN(C(=S)NCC(=O)NCc2ccccc2Cl)C2CCCC2)cc(OC)c1OC`, the “activity change, negative = inhibition” value falls from -9.19% to -11.1%.

Going from `Cc1ccc(CNC(=O)c2scnc2C)cn1` to `Cc1cc(NC(=O)c2ccc(F)cc2F)n(CCC#N)n1`, the “activity change, negative = inhibition” value rises from -0.773% to 2.66%.

Going from `Cc1cc(-c2noc(COc3ccc(I)cc3)n2)c2ccccc2n1` to `Cc1ccc(OCCSc2nnc(COc3ccccc3Cl)n2C)cc1`, the “activity change, negative = inhibition” value falls from -15.1% to -23.4%.

Compared with `CCn1nnc(NC(=O)c2cc3ccccc3cc2OC)n1`, `COc1cc(OC)cc(-c2nc3nc(C)c(CCC(=O)Nc4ccccc4)c(C)n3n2)c1` is lower in “activity change, negative = inhibition” value: -11.7% for the first, -12.3% for the second.

First: CC(C)NC(=O)C1CCC(Cn2c(=O)c3sccc3n(Cc3ccc(F)cc3)c2=O)CC1 (stereo not given)
Second: O=C(Nc1ccc2nc(N3CCCC3)sc2c1)c1ccc(F)cc1
The “activity change, negative = inhibition” value of the first is lower: -4.59% for the first, 2.27% for the second.

First: N#Cc1cccc(NC(=S)NCCc2ccccc2)c1
Second: N#Cc1ccc(COC(=O)CCC(=O)c2ccccc2)cc1
The “activity change, negative = inhibition” value of the first is lower: -15.4% for the first, -10.1% for the second.

Compared with `CCCCNC(=O)Nc1ccccc1CC(N)=O`, `CC(C)NS(=O)(=O)c1ccc(C(=O)NCC(=O)O)cc1` is higher in “activity change, negative = inhibition” value: -1.59% for the first, 2.86% for the second.

First: O=C(CSc1ccc2c(c1)OCCO2)Nc1ccc2c(c1)OCCO2
Second: COc1ccc(NC(=O)Cc2ccc3c(c2)OCCO3)cn1
The “activity change, negative = inhibition” value of the first is lower: -9.11% for the first, 4.51% for the second.

Compared with `COCCNc1nc(-c2ccccc2)c2cc(Br)ccc2n1`, `Cc1nnc(SCC(=O)NCc2ccccc2Cl)c2nn(-c3ccccc3)c(C)c12` is higher in “activity change, negative = inhibition” value: -17.5% for the first, 18.6% for the second.

Going from `CCN(C(=O)C1CCN(c2nc3ccccc3o2)CC1)c1ccc(F)c(F)c1` to `O=C(Nc1c(N2CCCC2)c2ccccc2oc1=O)c1ccc(Br)o1`, the “activity change, negative = inhibition” value rises from -14% to 4.68%.

Compared with `CC(=O)Oc1c(Cl)cc(Cl)cc1Sc1cc(Cl)cc(Cl)c1OC(C)=O`, `CC(C)c1ccc(NC(=O)CSc2nc3ncc(Cl)cc3[nH]2)cc1` is higher in “activity change, negative = inhibition” value: -6.63% for the first, -2.2% for the second.

Going from `CCCCCCCCc1cnc(-c2ccc(O)cc2)nc1` to `CCOc1ccc(C(=O)CCC(=O)OCC(=O)c2ccc3c(c2)OCCO3)cc1`, the “activity change, negative = inhibition” value rises from 2.8% to 20.4%.

Going from `CC(=O)N1CCC(NC(=O)c2cc(C)nc3cc(F)ccc23)CC1` to `O=C(O)C1CCN(C(=O)Cn2ccc3c(Br)cccc32)CC1`, the “activity change, negative = inhibition” value rises from 9.52% to 10.4%.

Going from `Cc1nn(-c2ncnc3nc[nH]c23)c2c1C(c1cccc(F)c1)CC(=O)N2` (stereo not given) to `COc1cc(C2CC(=O)Nc3nc(-c4ccccc4)[nH]c(=O)c32)ccc1OCc1ccc(F)cc1` (stereo not given), the “activity change, negative = inhibition” value rises from -20.6% to -1.85%.

Compared with `C(=C\c1ccccc1)/CNC1CC1`, `O=C(/C=C/c1cccs1)N1CC=C(c2ccccc2)CC1` is higher in “activity change, negative = inhibition” value: -7.64% for the first, -1.83% for the second.

First: Cc1cc(C(=O)O)c(C)n1CC(F)(F)F
Second: O=C(O)c1ccc(I)c(Br)c1
The “activity change, negative = inhibition” value of the first is higher: 3.52% for the first, -4.24% for the second.

First: C(#CCN1CCCCC1)COC(c1ccccc1)c1ccccc1
Second: O=C1c2ccccc2C(=Cc2ccc(Cl)cc2)c2ccccc21
The “activity change, negative = inhibition” value of the first is higher: -6.93% for the first, -10.6% for the second.

Compared with `COc1cccc(CN(C)S(=O)(=O)c2cnn(C)c2)c1OC`, `COc1ccc(CC(=O)N2CC(=O)Nc3ccc(Br)cc3C2c2ccc(F)cc2)cc1OC` (stereo not given) is lower in “activity change, negative = inhibition” value: -0.162% for the first, -20.9% for the second.

First: CC(C)CCNC(=S)Nc1cccc(C(F)(F)F)c1
Second: Cc1cc(C(=O)OCc2cccc(C#N)c2)c(C)o1
The “activity change, negative = inhibition” value of the first is lower: -14% for the first, 2% for the second.

First: O=C(N/N=C/c1ccccc1OCCOc1ccc([N+](=O)[O-])cc1)Nc1ccccc1
Second: Cc1cccc(CC(=O)N2CC(=O)Nc3ccc(F)cc3C2c2ccccc2)c1 (stereo not given)
The “activity change, negative = inhibition” value of the first is higher: -3% for the first, -10.3% for the second.

With `O=C(C1CCC(Cn2c(=O)c3sccc3n(Cc3ccccc3F)c2=O)CC1)N1CCCCC1` (stereo not given) the Potency was 25.1 µM (active).
`Cc1nc2nc(SCC(=O)N(Cc3ccccc3)C(C)C)nn2c(C)c1Cc1ccccc1Cl` was tested, and the Potency was 22.4 µM (active).
With `CCCCOc1ccc(C(=O)N2CC(=O)Nc3ccc(Br)cc3C2c2ccc(F)cc2)cc1` (stereo not given) the Potency was 35.5 µM (active).
